The full data set covers some 7,900 targets. This sample favours those with a hit. About 0.6% of all pairs of compound and target were hits. Unmarked numbers belong to inactive results.

UniProt Q05655, sequence (Q05655 whole entry, looked up): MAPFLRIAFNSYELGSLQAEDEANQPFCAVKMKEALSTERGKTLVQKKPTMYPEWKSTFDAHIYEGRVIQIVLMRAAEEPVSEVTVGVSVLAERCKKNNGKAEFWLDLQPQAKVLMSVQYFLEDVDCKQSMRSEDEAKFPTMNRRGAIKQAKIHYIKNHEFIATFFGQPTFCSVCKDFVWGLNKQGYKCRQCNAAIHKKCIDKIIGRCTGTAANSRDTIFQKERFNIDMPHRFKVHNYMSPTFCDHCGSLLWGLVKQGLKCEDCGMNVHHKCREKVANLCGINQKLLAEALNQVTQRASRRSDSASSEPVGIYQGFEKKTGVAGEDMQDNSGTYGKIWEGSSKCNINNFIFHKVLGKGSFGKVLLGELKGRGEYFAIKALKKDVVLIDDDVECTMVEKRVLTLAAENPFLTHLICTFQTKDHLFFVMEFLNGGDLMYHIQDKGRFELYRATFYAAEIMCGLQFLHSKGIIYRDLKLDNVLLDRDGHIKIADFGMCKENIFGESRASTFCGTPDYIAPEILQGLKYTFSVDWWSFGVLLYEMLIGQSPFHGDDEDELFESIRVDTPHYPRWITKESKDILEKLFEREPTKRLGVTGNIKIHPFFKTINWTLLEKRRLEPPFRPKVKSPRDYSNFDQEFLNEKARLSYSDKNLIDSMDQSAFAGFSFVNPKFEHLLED
UniProt P35998, sequence (P35998 whole entry, looked up): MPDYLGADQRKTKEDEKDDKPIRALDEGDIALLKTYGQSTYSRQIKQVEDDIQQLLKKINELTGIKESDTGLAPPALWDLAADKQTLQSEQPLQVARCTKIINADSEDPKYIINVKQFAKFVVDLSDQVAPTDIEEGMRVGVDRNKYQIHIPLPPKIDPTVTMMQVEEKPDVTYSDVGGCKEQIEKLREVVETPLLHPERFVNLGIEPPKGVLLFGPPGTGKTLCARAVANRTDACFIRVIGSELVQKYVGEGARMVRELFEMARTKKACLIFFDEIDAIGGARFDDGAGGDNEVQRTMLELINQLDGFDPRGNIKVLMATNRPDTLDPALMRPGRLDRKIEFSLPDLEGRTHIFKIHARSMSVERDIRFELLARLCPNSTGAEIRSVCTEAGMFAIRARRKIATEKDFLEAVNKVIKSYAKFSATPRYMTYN
UniProt Q8N4L2, sequence (Q8N4L2 whole entry, looked up): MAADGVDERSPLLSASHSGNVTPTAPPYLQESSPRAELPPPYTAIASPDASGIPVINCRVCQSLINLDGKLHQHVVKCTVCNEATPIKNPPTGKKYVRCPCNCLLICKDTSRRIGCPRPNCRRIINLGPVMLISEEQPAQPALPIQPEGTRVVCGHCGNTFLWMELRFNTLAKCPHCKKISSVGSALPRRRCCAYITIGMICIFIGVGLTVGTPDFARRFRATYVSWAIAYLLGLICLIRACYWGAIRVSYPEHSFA
UniProt Q15121, sequence (Q15121 whole entry, looked up): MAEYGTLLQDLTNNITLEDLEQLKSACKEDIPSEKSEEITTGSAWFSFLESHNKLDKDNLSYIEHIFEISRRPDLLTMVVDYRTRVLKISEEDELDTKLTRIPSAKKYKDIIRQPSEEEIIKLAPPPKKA
UniProt Q9H814, sequence (Q9H814 whole entry, looked up): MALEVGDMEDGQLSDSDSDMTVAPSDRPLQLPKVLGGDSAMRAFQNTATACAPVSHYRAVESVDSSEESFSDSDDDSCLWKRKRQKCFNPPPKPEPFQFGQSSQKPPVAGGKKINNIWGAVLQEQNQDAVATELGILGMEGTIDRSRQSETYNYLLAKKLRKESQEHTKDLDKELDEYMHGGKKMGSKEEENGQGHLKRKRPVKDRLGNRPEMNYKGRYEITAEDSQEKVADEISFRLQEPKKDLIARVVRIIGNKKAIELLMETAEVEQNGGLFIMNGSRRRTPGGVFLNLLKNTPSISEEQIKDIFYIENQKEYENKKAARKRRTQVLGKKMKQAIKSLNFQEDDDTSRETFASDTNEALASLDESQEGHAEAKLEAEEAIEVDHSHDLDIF
UniProt Q86W56, sequence (Q86W56 whole entry, looked up): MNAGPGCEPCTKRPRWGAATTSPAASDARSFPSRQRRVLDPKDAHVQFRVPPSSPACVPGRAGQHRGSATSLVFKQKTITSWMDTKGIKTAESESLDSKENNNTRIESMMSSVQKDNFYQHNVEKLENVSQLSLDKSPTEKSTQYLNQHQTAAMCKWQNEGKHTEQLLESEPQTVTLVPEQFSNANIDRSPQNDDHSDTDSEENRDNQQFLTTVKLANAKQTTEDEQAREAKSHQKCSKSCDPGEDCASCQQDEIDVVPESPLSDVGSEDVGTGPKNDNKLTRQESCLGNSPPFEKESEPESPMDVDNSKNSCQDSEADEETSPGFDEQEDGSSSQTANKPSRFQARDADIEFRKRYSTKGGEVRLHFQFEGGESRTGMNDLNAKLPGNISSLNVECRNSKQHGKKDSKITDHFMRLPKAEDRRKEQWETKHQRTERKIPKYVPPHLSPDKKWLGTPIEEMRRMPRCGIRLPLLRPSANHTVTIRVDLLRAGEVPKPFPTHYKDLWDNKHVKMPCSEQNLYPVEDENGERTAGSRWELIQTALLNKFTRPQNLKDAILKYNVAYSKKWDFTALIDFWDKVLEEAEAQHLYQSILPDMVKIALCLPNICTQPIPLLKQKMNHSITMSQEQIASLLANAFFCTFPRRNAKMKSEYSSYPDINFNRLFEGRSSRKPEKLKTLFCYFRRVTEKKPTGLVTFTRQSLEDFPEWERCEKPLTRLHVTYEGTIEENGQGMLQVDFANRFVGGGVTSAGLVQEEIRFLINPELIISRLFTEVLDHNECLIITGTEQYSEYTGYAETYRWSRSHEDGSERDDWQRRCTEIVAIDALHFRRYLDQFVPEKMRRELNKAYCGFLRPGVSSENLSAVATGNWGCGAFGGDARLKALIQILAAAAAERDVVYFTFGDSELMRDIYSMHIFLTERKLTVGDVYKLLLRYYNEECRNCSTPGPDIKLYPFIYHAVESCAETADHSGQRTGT
UniProt Q99575, sequence (Q99575 whole entry, looked up): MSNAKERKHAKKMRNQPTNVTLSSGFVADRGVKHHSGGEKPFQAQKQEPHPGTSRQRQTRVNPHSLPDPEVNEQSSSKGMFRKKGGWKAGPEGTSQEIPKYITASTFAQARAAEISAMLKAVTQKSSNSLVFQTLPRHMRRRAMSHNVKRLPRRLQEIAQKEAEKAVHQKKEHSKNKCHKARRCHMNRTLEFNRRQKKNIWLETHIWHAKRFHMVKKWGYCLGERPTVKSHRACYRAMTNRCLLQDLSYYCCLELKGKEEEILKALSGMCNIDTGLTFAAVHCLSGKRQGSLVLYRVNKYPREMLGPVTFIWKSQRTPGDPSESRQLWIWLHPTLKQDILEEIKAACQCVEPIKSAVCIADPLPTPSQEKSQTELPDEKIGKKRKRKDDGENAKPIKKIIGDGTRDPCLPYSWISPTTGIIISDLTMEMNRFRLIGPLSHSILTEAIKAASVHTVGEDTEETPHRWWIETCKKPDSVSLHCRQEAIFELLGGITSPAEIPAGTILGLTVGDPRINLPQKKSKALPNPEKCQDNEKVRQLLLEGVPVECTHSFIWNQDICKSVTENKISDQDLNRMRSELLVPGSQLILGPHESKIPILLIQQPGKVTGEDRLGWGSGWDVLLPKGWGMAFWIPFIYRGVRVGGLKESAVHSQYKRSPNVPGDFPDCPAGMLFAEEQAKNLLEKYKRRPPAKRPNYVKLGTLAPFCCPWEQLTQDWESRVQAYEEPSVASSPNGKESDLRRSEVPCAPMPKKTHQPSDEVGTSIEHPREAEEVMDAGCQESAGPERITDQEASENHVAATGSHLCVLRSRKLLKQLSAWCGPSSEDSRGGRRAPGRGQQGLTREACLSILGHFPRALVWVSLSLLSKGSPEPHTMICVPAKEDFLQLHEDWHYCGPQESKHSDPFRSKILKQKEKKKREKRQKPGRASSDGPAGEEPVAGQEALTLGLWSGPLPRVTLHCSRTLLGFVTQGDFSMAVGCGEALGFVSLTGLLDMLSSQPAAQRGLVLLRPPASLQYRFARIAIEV
UniProt P27986, sequence (P27986 whole entry, looked up): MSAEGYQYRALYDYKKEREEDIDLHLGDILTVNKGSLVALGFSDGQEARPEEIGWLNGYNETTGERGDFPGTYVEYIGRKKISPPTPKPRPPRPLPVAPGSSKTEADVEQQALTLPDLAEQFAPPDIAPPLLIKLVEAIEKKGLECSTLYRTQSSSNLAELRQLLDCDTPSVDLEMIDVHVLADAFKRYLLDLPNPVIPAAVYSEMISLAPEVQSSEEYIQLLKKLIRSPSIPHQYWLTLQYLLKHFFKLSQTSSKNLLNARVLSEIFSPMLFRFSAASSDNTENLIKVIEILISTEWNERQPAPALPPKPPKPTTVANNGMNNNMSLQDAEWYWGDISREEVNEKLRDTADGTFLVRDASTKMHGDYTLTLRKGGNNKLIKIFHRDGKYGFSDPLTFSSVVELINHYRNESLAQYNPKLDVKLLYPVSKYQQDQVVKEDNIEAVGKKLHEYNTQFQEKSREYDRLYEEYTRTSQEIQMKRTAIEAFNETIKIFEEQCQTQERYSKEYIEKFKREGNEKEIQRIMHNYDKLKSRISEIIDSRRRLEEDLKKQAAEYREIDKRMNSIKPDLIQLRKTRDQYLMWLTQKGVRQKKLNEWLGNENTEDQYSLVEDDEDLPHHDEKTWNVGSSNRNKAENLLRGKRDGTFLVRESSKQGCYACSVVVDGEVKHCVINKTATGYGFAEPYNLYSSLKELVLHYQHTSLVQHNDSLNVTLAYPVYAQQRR
UniProt Q8TAP8, sequence (Q8TAP8 whole entry, looked up): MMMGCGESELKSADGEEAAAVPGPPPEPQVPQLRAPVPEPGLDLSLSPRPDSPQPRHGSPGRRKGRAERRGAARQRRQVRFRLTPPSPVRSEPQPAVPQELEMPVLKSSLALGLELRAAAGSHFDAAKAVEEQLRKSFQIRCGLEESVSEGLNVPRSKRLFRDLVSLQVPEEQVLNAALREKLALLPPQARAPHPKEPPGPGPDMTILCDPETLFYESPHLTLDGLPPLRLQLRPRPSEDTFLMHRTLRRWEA

Compound in the first experiment: CC1=NC(=CC=C1)C2=C(N=C(N2)C(C)(C)C)C3=CC4=NC=CN=C4C=C3
Briefly: log2 fold change, soluble protein after heating vs DMSO (PISA); higher = thermal stabilisation; K562 cells, 10 uM, 30 min; active = over 0.2 and 3.5 SD of the protein, either way, in both replicates (recomputed). Put shortly:
(§1)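 Soluble protein was quantified by TMTpro 16plex LC-MS/MS after channel sums were equalised. It was obtained as the supernatant after 21,000xg for 90 min from pooled aliquots of K562 cells (2×10^6 cells/mL, 10 μM compound, 30 min) heated for 3 min across 48°C-58°C and extracted in PBS with 0.5% NP-40 at 4°C. Thermal stability values are relative to control samples and come from duplicates. They are given as log2 fold changes.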
As for PSMC2 (UniProt P35998), the log2 fold change is -0.069.
Same read-out and setting: under PSMB6 (UniProt P28072) stands -0.001.
Still for that read-out and setting: in the case of PRKD2 isoform 3 (UniProt Q9BZL6) it was 0.028; in that of QKI (UniProt Q96PU8), 0.036; in that of PKN1 isoform 2 (UniProt Q16512), 0.014.
PRPF38B (UniProt Q5VTL8): the log2 fold change is 0.015.
Consider PTPN12 (UniProt Q05209), for which the log2 fold change was -0.034.
In the case of PDCD6 (UniProt O75340), the log2 fold change is 0.032.
Take PPOX (UniProt P50336): the log2 fold change is 0.099.
Still for that read-out and setting: under POP1 (UniProt Q99575) stands -0.02; under PIKFYVE (UniProt Q9Y2I7), 0.006; under PPP1R35 (UniProt Q8TAP8), 0.034.
Consider PSMB4 (UniProt P28070), for which the log2 fold change is -0.031.
On to PLIN2 (UniProt Q99541), for which the log2 fold change was 0.022.
Still for that read-out and setting: in the case of PCNT (UniProt O95613) it was -0.116.
The same measure, in the same setting: under PSMD13 (UniProt Q9UNM6) stands -0.029; under PEA15 isoform 2 (UniProt Q15121), -0.008.
The same measure, in the same setting: in the case of PARG (UniProt Q86W56) it was 0.025.
For the target PDLIM7 (UniProt Q9NR12), the log2 fold change is 0.046.
Same read-out and setting: in the case of PEX13 (UniProt Q92968) it was -0.02.
Same read-out and setting: under PRKCD (UniProt Q05655) stands -0.016; under PSMC5 (UniProt P62195), -0.05; under PCBP1 (UniProt Q15365), 0.067.
As for POLR3B (UniProt Q9NW08), the log2 fold change was 0.022.
Take PHKG2 (UniProt P15735): the log2 fold change was -0.031.
Still for that read-out and setting: under POLR2D (UniProt O15514) stands 0.004; under PRKAB1 (UniProt Q9Y478), 0.01; under PRKAA1 isoform 2 (UniProt Q13131), 0.02.
Take PSMC4 (UniProt P43686): the log2 fold change was -0.036.
For PRKAR1A (UniProt P10644), the log2 fold change was -0.103.
The same measure, in the same setting: in the case of PIK3R1 (UniProt P27986) it was -0.046; in that of PHAX (UniProt Q9H814), -0.043.
The same measure, in the same setting: under PIP4P2 (UniProt Q8N4L2) stands -0.002; under PLBD1 (UniProt Q6P4A8), -0.039; under PSMC1 (UniProt P62191), -0.069.
PDE12 (UniProt Q6L8Q7): the log2 fold change is 0.026.
For the target PARN (UniProt O95453), the log2 fold change is 0.013.

Compound in the next experiment: CCCCN(Cc1ccc(C(=O)NO)cc1)C(=O)Nc1ccccc1 [Nexturastat A]
The experiment is described as above. Put shortly: as §1
In the case of PSMC2 (UniProt P35998), the log2 fold change was 0.011.
Turning to PSMB6 (UniProt P28072), the log2 fold change was -0.019.
On to PRKD2 isoform 3 (UniProt Q9BZL6), for which the log2 fold change is 0.006.
For the target QKI (UniProt Q96PU8), the log2 fold change was -0.109.
On the same count and under the same terms, under PKN1 isoform 2 (UniProt Q16512) stands 0.053.
Still for that read-out and setting: under PRPF38B (UniProt Q5VTL8) stands -0.011; under PTPN12 (UniProt Q05209), 0.162.
Still for that read-out and setting: in the case of PDCD6 (UniProt O75340) it was -0.032; in that of PPOX (UniProt P50336), -0.232.
As to POP1 (UniProt Q99575), the log2 fold change was -0.011.
Same read-out and setting: under PIKFYVE (UniProt Q9Y2I7) stands 0.004; under PPP1R35 (UniProt Q8TAP8), -0.009; under PSMB4 (UniProt P28070), 0.023.
Take PLIN2 (UniProt Q99541): the log2 fold change was 0.082.
On the same count and under the same terms, under PCNT (UniProt O95613) stands 0.007; under PSMD13 (UniProt Q9UNM6), 0.064; under PEA15 isoform 2 (UniProt Q15121), -0.071.
Still for that read-out and setting: in the case of PARG (UniProt Q86W56) it was 0.018; in that of PDLIM7 (UniProt Q9NR12), -0.016; in that of PEX13 (UniProt Q92968), 0.116.
The same measure, in the same setting: under PRKCD (UniProt Q05655) stands -0.032; under PSMC5 (UniProt P62195), 0.003; under PCBP1 (UniProt Q15365), -0.038.
On to POLR3B (UniProt Q9NW08), for which the log2 fold change is 0.026.
Same read-out and setting: under PHKG2 (UniProt P15735) stands 0.002; under POLR2D (UniProt O15514), 0.027.
As to PRKAB1 (UniProt Q9Y478), the log2 fold change is -0.002.
For the target PRKAA1 isoform 2 (UniProt Q13131), the log2 fold change is -0.042.
On the same count and under the same terms, in the case of PSMC4 (UniProt P43686) it was 0.03; in that of PRKAR1A (UniProt P10644), 0.053; in that of PIK3R1 (UniProt P27986), -0.018.
In the case of PHAX (UniProt Q9H814), the log2 fold change is 0.02.
Regarding PIP4P2 (UniProt Q8N4L2), the log2 fold change was -0.092.
Consider PLBD1 (UniProt Q6P4A8), for which the log2 fold change was 0.005.
With PSMC1 (UniProt P62191), the log2 fold change is 0.026.
Regarding PDE12 (UniProt Q6L8Q7), the log2 fold change was -0.064.
Take PARN (UniProt O95453): the log2 fold change is -0.069.
